# According to PubChem BioAssay (NCI):
# Compounds without any hit were thinned out: in the full panel of roughly 83,000, 20% have a hit.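 Negative percent growth values reflect cell death: -40 means 40% of the cells present at the start died, and -100 means all died.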 Values without a mark were called inactive. Active and inactive are the calls of the source. Rule for the calls: active = growth percent below 10; inactive = the rest.
# How the values were obtained:
# Test in all cases: NCI-60 one-dose screen, 48 h (100 = growth as untreated, 0 = no growth, -100 = all killed)
# Conditions in all cases: 10 µM unless noted
# [1] = test system: HCT-15 colon
# [2] = test system: HT29 colon
# [3] = test system: SNB-75 CNS
# [4] = test system: SNB-19 CNS
# [5] = test system: U251 CNS
# [6] = test system: PC-3 prostate
# [7] = test system: UACC-62 melanoma
# [8] = test system: LOX IMVI melanoma
# [9] = test system: SK-MEL-28 melanoma
# [10] = test system: SK-MEL-5 melanoma
Structure (SMILES),growth [1],growth [2],growth [3],growth [4],growth [5],growth [6],growth [7],growth [8],growth [9],growth [10]
CCCCCCCCNc1cccc2c1C(=O)c1ccccc1C2=O,107%,89.7%,98.3%,96.4%,110%,104%,96%,105%,114%,–
COc1cc(/C=C/c2cc(/C=C/c3ccc(O)c(OC)c3)n(-c3ccc(Cl)cc3)c(=O)n2)ccc1O,85.4%,-5.09% (active),69.7%,91%,75.5%,77.3%,–,61.6%,81.6%,–
Cn1cc(-c2csc(-c3cn(CCNC(=O)OC(C)(C)C)c4ccc(F)cc34)n2)c2cccnc21,52.8%,76.2%,86.3%,90.3%,82.2%,25.9%,–,71.9%,88.7%,–
Nc1c(C(=O)Nc2c(Cl)cccc2Cl)sc2nc3c(cc12)CCCC3,41.9%,43.3%,71.6%,82.8%,74.1%,80%,–,59.4%,–,–
CC1(c2ccccc2)OC1C(=O)O (stereo not drawn),106%,102%,91.6%,109%,117%,106%,–,97.4%,98.7%,–
C/C(Cc1ccc(Cl)cc1)=C(/c1ccc(Cl)cc1)c1ccc(OCCN2CCCC2)cc1,28.3%,22.1%,78.2%,89.8%,58.3%,65.4%,95.6%,–,98.2%,–
Cc1cc(N(CCNc2ccnc3cc(Cl)ccc23)Cc2ccco2)nc(Cl)n1,1.35% (active),-33.4% (active),-88.7% (active),15.4%,-66.5% (active),-54.4% (active),–,-64.8% (active),-33.4% (active),–
CC1(C)c2ccccc2C(=O)C1(Br)Cc1ccccc1 (stereo not drawn),71.3%,67.4%,78.8%,81.1%,91%,77.4%,–,78.7%,95.8%,–
Cc1ccc2c(c1)c1nc3cc(C)c(C)cc3nc1n2CCN(C)C,3.18% (active),–,23.9%,17.1%,23.7%,25%,12.3%,–,–,15.4%
Cc1cc(N2CCOCC2)nc(N(CCCNc2ccnc3cc(Cl)ccc23)Cc2ccco2)n1,24%,-2.68% (active),51.6%,20.4%,25.4%,34.7%,–,4.95% (active),49.5%,–
Cn1cc(-c2csc(-c3cn(CCN)c4ccccc34)n2)c2cccnc21,46.6%,30.3%,46.8%,65.3%,-75% (active),46.7%,–,45.3%,73%,–
Cn1cc(-c2nc(-c3cn(C)c4ncccc34)cs2)c2cc(F)ccc21,21.3%,8.87% (active),29.1%,46.4%,31.8%,47.1%,41.7%,–,50.9%,–
CCCCCCCC(=O)SCC/C=C/[C@@H]1CC(=O)NCc2cccc(n2)CN(Cc2ccc3ccccc3c2)CC(=O)N[C@@H](C(C)C)C(=O)O1,57.8%,14.5%,29.2%,48.9%,35.9%,34.8%,–,5.42% (active),–,–
O=C(O)c1cccc2c1-c1ccc(Cl)cc1C2,102%,109%,88.2%,105%,108%,108%,–,–,108%,–
NC(=O)NCC1CCCCC1,94.5%,102%,90.7%,115%,104%,104%,–,94.1%,110%,–
Cc1ccc(Cc2cnc(NC(=O)/C=C/c3cccc(C)c3)s2)cc1,7.04% (active),0.0384% (active),-23.6% (active),13.4%,9.32% (active),30.3%,16.3%,–,50.3%,–
Cn1c(/C(C#N)=C/c2ccc3ccccc3c2)cc2ccccc21,5.67% (active),21.8%,15.3%,23.9%,34.1%,28.8%,18.7%,–,63.4%,–
